The nature of experiment [1]: binders of probe aFSTL3 on microarray, primary screen, stem cell growth factor project, biochemical, small-molecule microarray, fluorescence 635/667 (AID 1064).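 Also: measures binding of the biotinylated anti-FSTL3 antibody to printed compounds.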 Particulars: higher = more signal.
Experiment [2] in a line: binders from COS7 lysate, DM2A8 probe, primary screen, torsin A project, cell lysate, small-molecule microarray, fluorescence 635/667 (AID 1065). Particulars: higher = more signal, COS7 lysate expressing mutant human TOR1A.
The nature of experiment [3]: binders of probe aFGF2 on microarray, primary screen, stem cell growth factor project, biochemical, small-molecule microarray, fluorescence 635/667 (AID 1067).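 Also: measures binding of biotinylated aFGF2 protein to printed compounds on slides; z-score merges feature fluorescence and signal-to-noise across triplicate slides.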 The conditions noted are these: higher = more signal.
The nature of experiment [4]: binders of probe aFGF10 on microarray, primary screen, stem cell growth factor project, biochemical, small-molecule microarray, fluorescence 635/667 (AID 1071).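 Also: score merges 667 nm spot intensity and signal to noise from triplicate slides.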 The conditions noted are these: higher = more signal.
The target of experiment [5] is Neurogenic locus notch homolog protein 2 (Homo sapiens) (UniProt Q04721). In words: Notch2 binders on small-molecule microarrays, primary screen, biochemical, small-molecule microarray, 635 nm fluorescence, stem cell growth factors (AID 1073). The conditions noted are these: Notch2 binding, higher = more signal.
Experiment [6] has as its target Pro-neuregulin-1, membrane-bound isoform (Homo sapiens) (UniProt Q02297). In words: NRG1 binders on small-molecule microarrays, primary screen, psychiatric disease protein project, biochemical, small-molecule microarray, fluorescence 635/667 (AID 1075).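 Also: score combines 667 nm spot fluorescence with signal to noise.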 Particulars: NRG1 binding, 635 nm fluorescence, higher = more signal.
In experiment [7] the test system is Neuregulin-1 EGF-like domain. In words: binders of neuregulin-1 EGF-like domain, primary screen, biochemical, small-molecule microarray, 635 nm fluorescence (AID 1081).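 Also: binding of the protein to compounds printed on small-molecule microarray slides.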 Particulars: small-molecule microarray binding, higher = more signal.
Experiment [8] can be described thus: FRG1 promoter luciferase signal modulators, primary screen, FRG1 inhibition for FSHD, cell-based, C2C12 myotubes, firefly/Renilla luciferase, luminescence (AID 1084). Particulars: higher = more signal, called active from +8 up or from −8 down.
Experiment [9] can be described thus: binders of probe aFST on microarray, primary screen, stem cell growth factor project, biochemical, small-molecule microarray, fluorescence 635/667 (AID 1086).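 Also: score merges 667 nm fluorescence with signal-to-noise of each printed compound spot.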 The conditions noted are these: higher = more signal.
A short description of experiment [10]: binders of probe aHhip on microarray, primary screen, stem cell growth factor project, biochemical, small-molecule microarray, fluorescence 635/667 (AID 1087).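 Also: score merges spot fluorescence at 667nm with spot signal to noise ratio.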 The conditions noted are these: higher = more signal.

Structures are written as SMILES. Calls of active or inactive are those of the source.

Sequence of Pro-neuregulin-1, membrane-bound isoform (Homo sapiens) (Q02297 whole entry, looked up, the tested form may be a part, canonical isoform): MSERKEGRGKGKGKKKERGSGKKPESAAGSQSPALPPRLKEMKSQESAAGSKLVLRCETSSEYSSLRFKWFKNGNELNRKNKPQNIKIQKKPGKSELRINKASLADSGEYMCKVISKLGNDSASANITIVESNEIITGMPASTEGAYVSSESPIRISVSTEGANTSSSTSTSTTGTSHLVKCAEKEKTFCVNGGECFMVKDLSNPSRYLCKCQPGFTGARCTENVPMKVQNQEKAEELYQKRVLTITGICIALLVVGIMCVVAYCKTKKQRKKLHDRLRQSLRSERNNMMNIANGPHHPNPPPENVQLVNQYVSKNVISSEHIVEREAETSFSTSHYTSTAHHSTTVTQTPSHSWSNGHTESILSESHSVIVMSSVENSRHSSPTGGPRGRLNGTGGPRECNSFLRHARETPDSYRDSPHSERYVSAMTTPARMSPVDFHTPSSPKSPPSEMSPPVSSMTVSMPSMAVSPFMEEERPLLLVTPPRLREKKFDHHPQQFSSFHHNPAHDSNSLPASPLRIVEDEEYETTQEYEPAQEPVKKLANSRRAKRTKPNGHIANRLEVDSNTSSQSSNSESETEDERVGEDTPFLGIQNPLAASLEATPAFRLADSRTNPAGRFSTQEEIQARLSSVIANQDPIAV
Sequence of Neurogenic locus notch homolog protein 2 (Homo sapiens) (Q04721 whole entry, looked up, canonical isoform): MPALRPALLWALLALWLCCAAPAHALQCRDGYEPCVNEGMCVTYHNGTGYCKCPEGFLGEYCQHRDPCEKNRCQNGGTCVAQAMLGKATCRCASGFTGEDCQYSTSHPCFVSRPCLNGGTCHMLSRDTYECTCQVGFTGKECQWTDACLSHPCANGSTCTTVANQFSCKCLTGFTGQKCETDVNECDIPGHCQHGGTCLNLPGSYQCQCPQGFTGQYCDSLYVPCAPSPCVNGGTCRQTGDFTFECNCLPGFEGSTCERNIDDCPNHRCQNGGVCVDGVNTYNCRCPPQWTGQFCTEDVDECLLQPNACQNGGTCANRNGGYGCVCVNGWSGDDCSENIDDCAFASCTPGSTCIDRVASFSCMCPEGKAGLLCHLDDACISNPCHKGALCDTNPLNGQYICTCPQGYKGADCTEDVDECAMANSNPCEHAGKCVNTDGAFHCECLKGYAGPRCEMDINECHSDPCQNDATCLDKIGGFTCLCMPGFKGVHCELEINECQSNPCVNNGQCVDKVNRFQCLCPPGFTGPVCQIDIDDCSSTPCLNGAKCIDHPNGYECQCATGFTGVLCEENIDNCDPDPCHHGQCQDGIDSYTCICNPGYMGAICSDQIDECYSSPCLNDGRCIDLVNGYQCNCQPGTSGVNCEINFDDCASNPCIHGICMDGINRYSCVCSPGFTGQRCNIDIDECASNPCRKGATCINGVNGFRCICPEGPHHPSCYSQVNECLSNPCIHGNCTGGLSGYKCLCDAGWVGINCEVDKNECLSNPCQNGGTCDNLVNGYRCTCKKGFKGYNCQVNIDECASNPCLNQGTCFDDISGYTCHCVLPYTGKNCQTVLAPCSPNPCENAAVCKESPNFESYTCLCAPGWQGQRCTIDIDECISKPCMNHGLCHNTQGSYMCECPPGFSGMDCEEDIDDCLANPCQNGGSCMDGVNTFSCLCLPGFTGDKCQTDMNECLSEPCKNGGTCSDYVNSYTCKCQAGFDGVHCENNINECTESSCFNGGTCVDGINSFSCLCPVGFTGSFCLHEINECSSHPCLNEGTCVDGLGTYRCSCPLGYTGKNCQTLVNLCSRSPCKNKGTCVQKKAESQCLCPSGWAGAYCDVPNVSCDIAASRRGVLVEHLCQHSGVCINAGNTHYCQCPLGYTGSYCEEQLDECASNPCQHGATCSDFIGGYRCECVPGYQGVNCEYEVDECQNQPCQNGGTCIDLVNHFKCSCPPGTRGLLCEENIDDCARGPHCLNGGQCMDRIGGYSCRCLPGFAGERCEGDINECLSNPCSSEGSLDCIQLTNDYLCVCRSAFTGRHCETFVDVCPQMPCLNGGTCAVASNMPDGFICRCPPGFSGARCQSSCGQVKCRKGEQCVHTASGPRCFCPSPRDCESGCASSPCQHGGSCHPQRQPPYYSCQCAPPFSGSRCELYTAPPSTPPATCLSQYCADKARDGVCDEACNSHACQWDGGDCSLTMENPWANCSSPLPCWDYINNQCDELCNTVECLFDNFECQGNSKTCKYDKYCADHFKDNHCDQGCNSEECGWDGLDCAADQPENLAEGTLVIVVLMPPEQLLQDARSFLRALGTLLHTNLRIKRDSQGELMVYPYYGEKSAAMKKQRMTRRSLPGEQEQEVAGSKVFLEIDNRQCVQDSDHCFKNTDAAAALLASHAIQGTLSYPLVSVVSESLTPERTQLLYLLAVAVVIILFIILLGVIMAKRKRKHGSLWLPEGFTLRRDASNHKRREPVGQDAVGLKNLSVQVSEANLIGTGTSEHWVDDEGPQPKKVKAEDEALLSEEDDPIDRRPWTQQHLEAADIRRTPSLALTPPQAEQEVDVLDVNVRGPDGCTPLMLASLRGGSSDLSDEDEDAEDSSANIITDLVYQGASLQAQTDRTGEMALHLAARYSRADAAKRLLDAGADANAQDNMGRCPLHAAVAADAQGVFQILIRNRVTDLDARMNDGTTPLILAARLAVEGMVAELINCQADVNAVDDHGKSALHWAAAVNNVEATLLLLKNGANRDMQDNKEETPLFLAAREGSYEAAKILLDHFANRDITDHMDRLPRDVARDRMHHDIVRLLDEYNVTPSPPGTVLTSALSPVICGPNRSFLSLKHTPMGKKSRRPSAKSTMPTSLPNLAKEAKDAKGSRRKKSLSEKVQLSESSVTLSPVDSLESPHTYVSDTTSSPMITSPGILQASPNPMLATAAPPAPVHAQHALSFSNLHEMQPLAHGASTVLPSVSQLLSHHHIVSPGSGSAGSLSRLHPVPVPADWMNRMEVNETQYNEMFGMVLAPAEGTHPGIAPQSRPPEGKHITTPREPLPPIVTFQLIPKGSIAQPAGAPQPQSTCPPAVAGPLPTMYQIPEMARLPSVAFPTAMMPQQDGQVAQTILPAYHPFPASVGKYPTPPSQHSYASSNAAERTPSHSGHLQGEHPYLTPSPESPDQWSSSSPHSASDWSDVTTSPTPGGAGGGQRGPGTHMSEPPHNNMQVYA

For `C[C@H]1CC[C@H]2C(=O)OC(CO)CN2[C@@H]1c1ccc(Br)cc1` (stereo not given in full), the composite z-score in experiment [1] is -0.321; in experiment [2], 0.414; in experiment [3] it was -0.145; in [4] it was -0.0786; in experiment [5] it was -0.453; in experiment [6], -0.365. Moreover, the composite z-score in experiment [7] was 0.374; in experiment [9], -0.104; in experiment [10], -0.0645. In addition, the z-score in [8] is -0.761 (inactive).
In the case of `COCOc1ccc(Br)cc1C(=O)[C@@H]1O[C@H]1c1cccc(OC)c1`, the composite z-score in experiment [1] is -0.305; in experiment [2], -0.0196; in [3], -0.122; in experiment [4], 0.204; in experiment [5], 0.333; in experiment [6], -0.268. In addition, the composite z-score in experiment [7] is 0.287; in [9], -0.0156; in experiment [10], -0.202. In addition, the z-score in experiment [8] was -0.0714 (inactive).
With `CCOC(=O)[C@H](CC(C)C)NC(=O)CCC1CC(OC(=O)NCc2cccc3ccccc23)CC2(CCCC(COC(=O)NCCc3ccc(Cl)cc3)O2)O1` (stereo not given in full), the composite z-score is -0.318 in [1]; -0.19 in experiment [2]; -0.0797 in experiment [3]; 0.293 in [4]; 0.461 in experiment [5]; 0.533 in [6]. Besides, the composite z-score in experiment [7] was 0.744; in experiment [9], -0.001; in [10], -0.0994. For the same molecule, the z-score in experiment [8] is 1.83 (inactive).
Consider `CCOC(=O)[C@H](CC(C)C)NC(=O)CCC1CC(OC(=O)NCCc2ccc(F)cc2)CC2(CCCC(COC(=O)NCCc3ccccc3OC)O2)O1` (stereo not given in full), for which the composite z-score was -0.329 in [1]; 0.0726 in experiment [2]; -0.0806 in [3]; 0.363 in experiment [4]; 0.41 in experiment [5]; 1.08 in [6]. Moreover, the composite z-score was 0.577 in [7], 0.216 in experiment [9] and -0.134 in experiment [10]. The z-score in experiment [8] is 0.617 (inactive).
On to `O=C1[C@H]2[C@H]3[C@H](O)[C@H](O)CC(=NOCc4ccccc4)[C@@H]3CC[C@H]2C(=O)N1Cc1ccc2c(c1)OCO2`, for which the composite z-score is -0.138 in [1]; -0.247 in [2]; -0.0583 in experiment [3]; 0.321 in experiment [4]; 0.376 in experiment [5]; 0.299 in experiment [6]. For the same molecule, the values for the composite z-score in experiment [7], in experiment [9] and in experiment [10] were -0.0604, 0.357 and 0.0922, respectively. Also, in experiment [8], the z-score was 1.1 (inactive).
For the molecule `O=C1C2=CC[C@H]3C(=O)N(c4cccc(Oc5ccccc5)c4)C(=O)[C@H]3[C@H]2[C@H](O)[C@@H]2O[C@H]12`, the composite z-score in [1] is -0.476; in [2] it was 0.337; in experiment [3] it was -0.14; in experiment [4] it was 0.258; in [5], -0.139; in experiment [6] it was 0.0597. In addition, the results for the composite z-score in experiment [7], in [9] and in experiment [10] were 0.129, 0.373 and -0.184, respectively. Also, the z-score in [8] was -0.492 (inactive).
`C[C@@H](c1ccccc1)N1C(=O)[C@H]2[C@H]3[C@H](O)[C@H](O)CC(=NOCc4ccccc4)[C@H]3CC[C@H]2C1=O`: the composite z-score in experiment [1] was -0.393; in experiment [2], 0.0852; in experiment [3], -0.0667; in experiment [4] it was 0.0945; in experiment [5], 0.39; in experiment [6] it was 0.381. Moreover, the composite z-score in [7] is 1.22; in experiment [9], 0.317; in experiment [10], -0.0383. Also, the z-score in experiment [8] was -0.405 (inactive).
Turning to `CC(CCN1CCCc2nc(C)c(C)cc21)=NOC(C)CN1CCCCc2nc(C)c(C)cc21` (stereo not given), the composite z-score is -0.213 in experiment [1]; 0.854 in experiment [2]; 0.0766 in [3]; 0.644 in experiment [4]; 1.51 in experiment [5]; 0.303 in [6]. The composite z-score worked out at 1.13 in experiment [7], 1.09 in experiment [9] and 0.815 in [10]. In experiment [8], the z-score was 1.21 (inactive).
On to `CC(C)=CCCC(C)=CCON=C1C[C@@H](O)[C@@H](O)[C@@H]2[C@@H]3C(=O)N(C[C@@H]4CCCO4)C(=O)[C@@H]3CC[C@H]12`, for which the composite z-score was -0.532 in experiment [1]; 1.78 in [2]; -0.142 in experiment [3]; 0.508 in [4]; 0.583 in experiment [5]; 0.447 in experiment [6]. Besides, the composite z-score in experiment [7] is 1.05; in experiment [9] it was 0.417; in experiment [10], -0.0645. Further, the z-score in experiment [8] was -0.0588 (inactive).
On to `CCOC(=O)[C@H](CC(C)C)NC(=O)CCC1CC(OC(=O)NCc2ccc3c(c2)OCO3)CC2(CCCC(COC(=O)NCC3CCCCC3)O2)O1` (stereo not given in full), for which the composite z-score in experiment [1] was -0.203; in experiment [2], 1.06; in experiment [3] it was -0.11; in experiment [4], 0.443; in experiment [5], 0.6; in [6], 0.292. In addition, the composite z-score is 1.02 in [7], 0.293 in experiment [9] and -0.255 in experiment [10]. For the same molecule, the z-score in experiment [8] was 0.807 (inactive).
Turning to `O=C1C[C@@H](O)[C@@H](O)[C@@H]2[C@@H]3C(=O)N(C[C@@H]4CCCO4)C(=O)[C@@H]3CC[C@@H]12`, the composite z-score in experiment [1] was -0.58; in experiment [2], 0.203; in [3] it was -0.0329; in [4], 0.58; in experiment [5], 0.686; in experiment [6], 0.123. For the same molecule, the composite z-score in experiment [7] amounted to 0.459; in experiment [9] it was 0.817; in experiment [10], 0.21. Moreover, in experiment [8], the z-score is -1.13 (inactive).
For `Cc1cc2c(nc1C)CCCCN2CC(C)ON=C[C@@H](C)[C@H](OCc1ccccc1)C(C)C` (stereo not given in full), the composite z-score is -0.0674 in experiment [1]; -0.777 in [2]; -0.307 in experiment [3]; -1.05 in experiment [4]; -1.38 in experiment [5]; -0.317 in [6]. The figures for the composite z-score in experiment [7], in experiment [9] and in experiment [10] were -0.366, -0.514 and -0.0994, respectively. For the same molecule, the z-score in [8] was -0.154 (inactive).
On to `C#CCCCON=C1C[C@@H](O)[C@@H](O)[C@@H]2[C@@H]3C(=O)N(CC)C(=O)[C@@H]3CC[C@@H]12`, for which the composite z-score is -0.572 in experiment [1]; 0.278 in experiment [2]; -0.143 in experiment [3]; 0.722 in experiment [4]; 0.656 in [5]; 0.614 in experiment [6]. In addition, the composite z-score in experiment [7] turned out to be 0.636; in experiment [9], 0.276; in experiment [10], 0.235. The z-score in [8] is -0.0351 (inactive).
On to `CCN1C(=O)[C@H]2[C@H]3[C@H](O)[C@H](O)CC(=O)[C@H]3CC[C@H]2C1=O`, for which the composite z-score is -0.652 in [1]; 0.481 in experiment [2]; -0.0566 in [3]; 0.39 in [4]; 0.132 in [5]; 0.298 in experiment [6]. For the same molecule, the composite z-score in experiment [7] is 0.81; in experiment [9] it was 0.0722; in experiment [10] it was 0.0373. Moreover, in experiment [8], the z-score was 0.276 (inactive).
As to `C[C@@H](c1ccccc1)N1C(=O)[C@H]2[C@H]3[C@H](O)[C@H](O)CC(=O)[C@H]3CC[C@H]2C1=O`, the composite z-score is -0.483 in experiment [1]; 0.107 in experiment [2]; -0.0878 in experiment [3]; 0.443 in experiment [4]; 0.896 in [5]; 0.286 in [6]. The composite z-score in experiment [7] is 0.477; in experiment [9] it was 0.0442; in experiment [10] it was -0.0994. Moreover, in experiment [8], the z-score was -0.12 (inactive).
In the case of `O=C1C[C@@H](O)[C@@H](O)[C@@H]2[C@@H]3C(=O)N(Cc4ccc5c(c4)OCO5)C(=O)[C@@H]3CC[C@H]12`, the composite z-score in [1] is -0.296; in experiment [2], 0.348; in experiment [3] it was -0.0218; in [4], 0.477; in [5], 0.558; in experiment [6], 0.229. In addition, the composite z-score was 0.29 in experiment [7], 0.078 in [9] and 0.0505 in experiment [10]. The z-score in experiment [8] is 0.376 (inactive).

Source of the values: PubChem BioAssay.
